Screening results from PubChem BioAssay.
The list is not random: actives were taken first. Their share in the collection is about 28%.
CYP2C19 act = activators of human cytochrome P450 2C19 | recombinant CYP2C19, luciferin-H EGE luminescence; stronger effect = higher value; 0 = fully inhibited enzyme, 1 = untreated enzyme | activation factor at 5 µM | 96,000 tested, under 10 active | AID 1025;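 active means activation factor of at least 2 at 5 µM in the primary screen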;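 further: 0 = wells with 2.5 mM tranylcypromine and 1 = vehicle-only wells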
CYP2C9 act = CYP2C9 (human) activation | P11712 | 96,000 tested, 1.4% active | activation factor at 5 µM | recombinant CYP2C9, luciferin-H conversion, luminescence; stronger effect = higher value; factor 1 = untreated enzyme, 0 = blocked | AID 1024;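 active means activation factor of 2 or more for CYP2C9 at a 5 µM dose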;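 further: 0 = sulfaphenazole-blocked wells and 1 = vehicle-only wells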
Mac1 fbg inh = inhibitors of human CD11b/CD18 binding to fibrinogen. P05107+P11215. K562 CD11b/CD18 adhesion to fibrinogen, ATPlite luminescence; Mn2+ added to activate the integrin. inhibition, % at 10 µM. 93,000 tested, 0.54% active;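 active means primary inhibition of 50% or more at 10 µM, then 40% or more on retest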
Target sequence (P05107 whole entry, looked up, other chains not shown): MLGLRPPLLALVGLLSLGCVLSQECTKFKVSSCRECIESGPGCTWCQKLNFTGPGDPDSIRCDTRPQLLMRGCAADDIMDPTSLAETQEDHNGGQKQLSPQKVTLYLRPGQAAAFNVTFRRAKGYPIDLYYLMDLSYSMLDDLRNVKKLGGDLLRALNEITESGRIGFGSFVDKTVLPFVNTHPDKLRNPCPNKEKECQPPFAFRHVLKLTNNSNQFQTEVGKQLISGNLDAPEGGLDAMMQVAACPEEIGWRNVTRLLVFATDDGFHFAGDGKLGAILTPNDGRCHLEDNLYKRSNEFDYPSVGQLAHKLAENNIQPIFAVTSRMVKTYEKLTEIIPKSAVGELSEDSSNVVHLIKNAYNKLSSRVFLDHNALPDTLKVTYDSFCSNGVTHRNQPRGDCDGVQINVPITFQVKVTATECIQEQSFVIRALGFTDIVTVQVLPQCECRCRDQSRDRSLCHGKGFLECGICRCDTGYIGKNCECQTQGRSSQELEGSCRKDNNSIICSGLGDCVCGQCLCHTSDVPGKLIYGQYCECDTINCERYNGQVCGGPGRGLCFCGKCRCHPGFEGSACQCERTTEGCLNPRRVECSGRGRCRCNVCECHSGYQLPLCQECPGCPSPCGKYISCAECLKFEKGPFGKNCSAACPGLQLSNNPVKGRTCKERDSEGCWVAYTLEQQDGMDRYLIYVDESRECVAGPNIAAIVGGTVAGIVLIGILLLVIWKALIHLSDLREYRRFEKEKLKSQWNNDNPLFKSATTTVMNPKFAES
CYP2C19 inhib = blocks human cytochrome P450 2C19 | P33261 | CYP2C19 Supersomes, luciferin-H EGE luminescence, 30 min | inhibition, % at 5 µM | 96,000 tested, 21% active | AID 778;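 active means CYP2C19 inhibition above a set limit at 5 µM in the primary screen, cut at about 50% in these data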;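 further: plate controls were negative control wells for no effect and 2.5 mM tranylcypromine positive control for full effect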
CD11b adhes enh = CD11b/CD18-fibrinogen binding enhancement; K562 CD11b/CD18 adhesion to fibrinogen, ATPlite luminescence; activation, % at 10 µM; 93,000 tested, 0.07% active; AID 1499;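 active means 10 µM primary screen giving 50% or more activity, confirmed by 40% or more on retest at that dose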
CYP2C9 inh = inhibitors of human CYP2C9. P11712. AID 777. 96,000 tested, 20% active. CYP2C9 Supersomes, luciferin-H conversion, luminescence. inhibition, % at 5 µM;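 active means blocking of liver enzyme CYP2C9 beyond about 50% at 5 µM, limit read from the data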
Active calls of the source: *; . = no result given.

SMILES | CYP2C19 act | CYP2C9 act | Mac1 fbg inh | CYP2C19 inhib | CD11b adhes enh | CYP2C9 inh
CC(C)CNC(=S)NNC(=O)c1csc2c1CCC(C)C2 (stereo unspecified) | 0.5 | 0.9 | -4 | 52* | 0 | 6
COc1ccc(C(C)=O)cc1CSc1nnc(-c2ccccc2O)n1-c1ccccc1 | 0.5 | 0.5 | . | 45 | . | 53*
OCCn1c(CSc2nc3ccccc3n2CCO)nc2ccccc21 | 0.8 | 0.8 | -11 | 20 | -3 | 19
COc1ccc(C(=O)Nn2c(SCC(=O)NCc3ccco3)nc3ccccc3c2=O)cc1 | 0.9 | 0.2 | 0 | 13 | -5 | 80*
COc1ccc(CCNC(=O)C23CN(Cc4ccccc4)CC2C(c2ccc([N+](=O)[O-])cc2)=NO3)cc1 (stereo unspecified) | 0.2 | 0.4 | 4 | 81* | 0 | 59*
COc1ccc(C(=O)CC(c2ccccc2)C2CCCCC2=O)cc1 (stereo unspecified) | 0.8 | 0.3 | -6 | 20 | -2 | 73*
O=C(CCCOc1ccc(Cl)cc1Cl)N/N=C/c1ccc(Cl)cc1 | . | . | 5 | . | -5 | .
C=CCn1c(SCc2nc3ccccc3[nH]2)nnc1-c1ccccn1 | 0 | 0.8 | 0 | 97* | 5 | 19
CN(C(=O)c1ccco1)c1nnc(C23CC4CC(CC(C4)C2)C3)s1 | 0.9 | 0.8 | 9 | 9 | 0 | 18
Cc1ccc(N(C)C(=O)N2CCN(S(=O)(=O)c3ccc(C)cc3)CC2)cc1 | 0.1 | 0.4 | 0 | 95* | -5 | 56*
O=C(NCc1ccco1)C1CCN(S(=O)(=O)N2CCC3(CC2)OCCO3)CC1 | 0.9 | 0.2 | -7 | 8 | 2 | 84*
COc1ccc(OCc2nnc3n2N=C(c2ccc(Br)cc2)CS3)cc1 | 1.1 | 0.6 | -3 | -10 | -3 | 37
CCOC(=O)c1c(C)[nH]c(C)c1C(=O)CN1C(=O)NC2(CCC(C)CC2)C1=O (stereo unspecified) | 0.5 | 1.4 | -3 | 50 | -6 | -39
CCCCOC(=O)CSC1=C(C#N)C(c2ccc3c(c2)OCO3)CC(=O)N1 (stereo unspecified) | 0.5 | 0.4 | 13 | 48 | 0 | 57*
CC(C)NC(=O)c1onc(CSc2ccccc2F)c1C(=O)O | 0.9 | 0.6 | . | 10 | . | 38
CCCOC(=O)c1c(NC(=O)CSc2nc(-c3ccco3)cc(C(F)(F)F)n2)sc(C(=O)OC)c1C | 0.8 | 0.3 | 14 | 22 | -1 | 70*
COc1ccc(-n2nnnc2SCc2nc3ccccc3s2)cc1 | 0 | 0.2 | 13 | 95* | 2 | 79*
CCOCCc1nnc(NC(=O)COC)s1 | 0.9 | 0.7 | -7 | 9 | 1 | 29
CCC(CO)NCc1ccc(-c2ccccc2)cc1 (stereo unspecified) | . | . | 10 | . | 2 | .
CCOC(=O)c1c(NC(=O)CC)sc(C(C)=O)c1C | 0.3 | 0.2 | -12 | 69* | -3 | 77*
CCN(CC)C(c1ccc(F)cc1)c1nnnn1C1CCCCC1 (stereo unspecified) | 0.6 | 1 | 2 | 38 | -5 | -4
Cc1cc(C)c(S(=O)(=O)N(C)Cc2cnn(C)c2)c(C)c1 | 0.1 | 2* | 6 | 88* | 0 | -97
CCSc1ncnc2c1oc1ccccc12 | 0.9 | 0.7 | -3 | 12 | -5 | 30
S=c1[nH]nc(CSc2nc3ccccc3s2)n1C1CCCCC1 | 0.6 | 0.6 | 12 | 38 | -2 | 40
Cc1[nH]nc2c1C(C1CC=CCC1)C(C#N)=C(N)O2 (stereo unspecified) | 0.8 | 0.5 | 24 | 24 | -1 | 46
SMILES | CYP2C19 act | CYP2C9 act | Mac1 fbg inh | CYP2C19 inhib | CD11b adhes enh | CYP2C9 inh
Cc1ccc(-n2nc(C)c3cc(C(=O)O)sc32)cc1 | 1.1 | 1 | -5 | -11 | 0 | 4
CCc1ccc(C(=O)CSc2n[nH]c(-c3ccncc3)n2)cc1 | 0.1 | 0 | 14 | 87* | -5 | 97*
CCNc1nc(NCC)nc(C(=O)OCCO)n1 | 0.9 | 1.1 | -7 | 8 | 4 | -10
CCCCOc1cccc(NC(=O)CSc2nccn2C)c1 | 0.7 | 1 | -38 | 31 | 3 | 0
CCn1c(SCC(=O)NC(C)c2ccccc2)nc2ccccc21 (stereo unspecified) | 0.5 | 1.4 | 8 | 54* | -2 | -36
COCC(=O)N1CCC(n2nnc3cc(F)ccc32)CC1 | 1 | 1 | . | 2 | . | 1
CC(NC(=O)Cc1cccs1)c1ccncc1 (stereo unspecified) | 0.4 | 0.3 | -5 | 64* | 0 | 66*
CCOC(=O)CSc1nnc(-c2ccccc2)c(=O)[nH]1 | 1.1 | 1.1 | 2 | -12 | -4 | -8
CCC1(C)Cc2c(c(=O)n(-c3ccccc3)c3ncnc(N)c23)CO1 (stereo unspecified) | 1.2 | 1 | -4 | -15 | 1 | -4
N#Cc1c(Nc2ccccc2)c(C=NCCN2CCOCC2)c[nH]c1=O | 0.3 | 0.9 | . | 73* | . | 14
Cn1cnnc1SCC(=O)Nc1ccccc1C(=O)NC1CCCC1 | 1 | 1 | 2 | 1 | -5 | -3
Clc1ccc(/C=C/c2nc3ccccc3[nH]2)c(Cl)c1 | 0.7 | 0.9 | 41 | 32 | -11 | 14
CCN(CCCNC(=O)CN(C)S(=O)(=O)c1ccc2c(c1)CCC(=O)N2)c1cccc(C)c1 | 0.8 | 0.4 | -7 | 16 | -3 | 64*
Cc1ccc(C2=NCCNC2=O)c(C)c1 | 1 | 0.9 | -7 | -3 | 0 | 5
CC1(O)c2ccccc2C(=O)N1Cc1ccccc1 (stereo unspecified) | 0.1 | 0.8 | -18 | 85* | -4 | 17
O=C(NC1CC2CCCC(C1)N2Cc1ccco1)NC12CC3CC(CC(C3)C1)C2 (stereo unspecified) | 1.2 | 1.1 | -10 | -20 | -3 | -5
Cc1noc(C)c1COC(=O)C1CC(O)CN1S(=O)(=O)c1ccc(Cl)cc1 (stereo unspecified) | 0.3 | 0.7 | 3 | 71* | -1 | 26
CCOc1c(Cl)cc(C(=O)Nc2ccccc2C(=O)O)cc1Cl | 1.1 | 0.4 | 89* | -5 | -12 | 59*
COc1cccc(-c2nc(N3CCN(c4ccccc4)CC3)c3ccccc3n2)c1O | 0.8 | 0.4 | . | 21 | . | 55*
CC(C)(C)n1nnnc1C(c1ccc(F)cc1)N(Cc1ccc(F)cc1)Cc1ccco1 (stereo unspecified) | 0.6 | 0.3 | -35 | 37 | -1 | 65*
CC(=O)NC(CCS(C)(=O)=O)C(=O)Nc1ccc(C)c(F)c1 (stereo unspecified) | 1.1 | 1.2 | 7 | -6 | 0 | -19
Cc1cccc(N2CCN(CC(O)COCc3cccs3)CC2)c1C (stereo unspecified) | . | . | 7 | . | -1 | .
O=C(c1ccccc1)c1nn(-c2ccc(Cl)cc2)cc1C(=O)c1cc2ccccc2oc1=O | 0.7 | 0.3 | 4 | 26 | -3 | 67*
CC(C)c1nnc(NC(=O)CCC(=O)NCc2cccs2)s1 | 1.1 | 0.9 | 20 | -6 | -6 | 9
